HT1080 IDH1KD tx – qHTS for induction of synthetic lethality in tumor cells producing 2HG: qHTS for the HT-1080-IDH1KD cell line; HT-1080 IDH1 knockdown viability, ATP luminescence, 48 h; Potency, µM (top dose mostly 46.1 µM), without a hit: at the highest dose activity, negative = toxicity, actives largely listed as cytotoxic; 360,000 compounds, 2% hits; AID 686971, 2013;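 note: 0% = DMSO wells and -100% = cell-free medium wells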
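After a 2 h attachment period, IDH1KD HT-1080 cells took pin-transferred compound for 48 h at 37 °C; ATP-based luminescence after 10 min room-temperature reagent incubation reported viability.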
TDP1 cell CPT – qHTS for Inhibitors of human tyrosyl-DNA phosphodiesterase 1 (TDP1): qHTS in cells in presence of CPT. chicken DT40 Tdp1-/-;hTDP1 cells + 20 nM CPT, ATP luminescence, 48 h. AID 686979, 2013. 420,000 compounds, 12% hits. Potency, µM (series often up to 46.2 µM), without a hit: at the top dose activity change, negative = growth inhibition, usual class: inhibitors; note: nearly all actives have a fitted effect of over 55% in size
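Cell growth measured by CellTiter-Glo luminescence after a minimum 48 h, 37 C compound exposure with 20 nM CPT in Tdp1-knockout DT40 cells stably expressing hTDP1, seeded 400/well; qHTS titration format.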
DT40 TDP1 no CPT – qHTS for Inhibitors of human tyrosyl-DNA phosphodiesterase 1 (TDP1): qHTS in cells in absence of CPT. AID 686978, 2013. Potency, µM (doses to about 46.2 µM), for inactives: at the top dose activity change, negative = growth inhibition, usual class: inhibitors. DT40 Tdp1-/- hTDP1 cells, no CPT, ATP luminescence, 48 h. 420,000 compounds, 15% hits; note: nearly all actives have a fitted effect of over 55% in size
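Growth of hTDP1-complemented DT40 Tdp1-knockout cells is measured by ATP luminescence after at least 48 hr compound exposure at 37 °C, with DMSO substituting for the 20 nM CPT used in the parallel screen.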
HT1080NT lethal – qHTS for induction of synthetic lethality in tumor cells producing 2HG: qHTS for the HT-1080-NT fibrosarcoma cell line | Potency, µM (highest dose often 46.1 µM), without a hit: at the highest dose activity, negative = less viability, usual class: cytotoxic | 360,000 compounds, 1.6% hits | AID 686970, 2013 | HT-1080-NT fibrosarcoma viability, CellTiter-Glo ATP luminescence, 48 h;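 note: NT is the 2HG producing partner of a matched IDH1 knockdown line; 0% = DMSO-treated cells and -100% = media-only wells without cells; nearly all actives have a fitted effect of over 55% in size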
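Read-out is CellTiter-Glo luminescence after 10 minutes at room temperature, following 48 hours' compound treatment of HT-1080-NT cells (750 cells/well, RPMI, 5% FBS, 37 degrees C).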
KB-3-1 cytotox – qHTS assay for MDR1-selective chemotherapeutics: Primary screen using the parental adenocarcinoma cell KB-3-1. 400,000 compounds, 1.4% hits. AID 1347075, 2019. KB-3-1 viability, CellTiter-Glo ATP luminescence, 72 h. Potency, µM (titrated, usually from 46.1 µM), most hits filed as cytotoxic; note: nearly all actives have a fitted effect of over 60% in size
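Parental KB-3-1 adenocarcinoma cells in phenol-red-free DMEM with 10% FBS were pin-treated with compounds at several concentrations, incubated 72 h at 37 °C, and viability read by CellTiter-Glo luminescence; concentration-effect curves were fitted after normalization.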
KB-V1 cytotox – qHTS assay for MDR1-selective chemotherapeutics: Primary screen using the drug-selected MDR subline cells KB-V1; KB-V1 MDR cells viability, CellTiter-Glo, 72 h; Potency, µM (highest dose often 46.1 µM), usual class: cytotoxic; 400,000 compounds, 3.4% hits; AID 1347076, 2019; note: nearly all actives have a fitted effect of over 60% in size
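Drug-selected KB-V1 cells, grown in DMEM lacking phenol red with 10% FBS, receive compound titrations; after three days at 37 degrees C, surviving cell ATP is quantified by CellTiter-Glo luminescence and responses normalized and curve-fitted.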
The depositor's hits bear a star; i = inactive; ? = inconclusive; . = no result shown; [ ] = another dose, or the depositor's remark. Shown are actives, neighbours in structure and some others; about 19% of the full set was active somewhere. Calls come from the whole dose curve; as a rule, active = well fitted curve in the direction sought with a large enough effect; inconclusive = small, poorly fitted or top-dose-only effect, or another doubt; inactive = no such curve, though single readings can be large; an effect the other way counts as inactive or inconclusive. Unless noted, % is set by controls: 0 for no effect and ±100 for the full control effect; potency is the fitted concentration of half-maximal effect.

SMILES	HT1080 IDH1KD tx	TDP1 cell CPT	DT40 TDP1 no CPT	HT1080NT lethal	KB-3-1 cytotox	KB-V1 cytotox
Cc1cccc(C)c1-n1nnnc1C(c1ccnc2ccccc12)N1CCN(C(=O)OCc2ccccc2)CC1 (configuration not stated)	6%	?	16µM*	21%	?	i
Cc1csc2nc(COc3ccc(NC(=O)COc4ccccc4F)cc3)cc(=O)n12	.	?	15µM*	.	i	i
CC(=O)C1(C)CCC2C3C=C(C)C4=CC(=O)CCC4(C)C3CCC21C (configuration not stated)	7%	18µM*	23µM*	0%	?	4.6µM*
Cn1c(=S)c2[nH]c(SCc3cccnc3)nc2n(C)c1=O	-1%	?	?	9%	i	16µM*
O=C(NCC1(N2CCOCC2)CCCC1)c1cnn(-c2nccc(-c3ccco3)n2)c1C1CC1	.	?	-29%	.	.	.
COC(=O)[C@]1(CC(C)C)N[C@H](c2ccc(-c3ccc(OC)cc3)cc2)[C@@H]2C(=O)N(C)C(=O)[C@@H]21	-2%	?	16µM*	?	?	?
O=[N+]([O-])/C=C/c1cc2ccccc2[nH]1	-3%	21µM*	18µM*	-9%	i	i
COc1ccccc1C(=O)NCC(=O)NNC(=O)C1COc2ccccc2O1 (configuration not stated)	13%	-2%	-1%	11%	i	?
COC(=O)C1=C(C)N(Cc2ccccc2)C(=NCCc2c[nH]c3ccccc23)N[C@H]1c1cccc(F)c1	-25%	5.2µM*	2.6µM*	?	?	?
CCc1nc(SC)[nH]c(=O)c1C	9%	-4%	5%	1%	i	i
Fc1cccc(/C=N/Nc2nccnc2Cl)c1	15µM*	12µM*	15µM*	12µM*	?	5.8µM*
CN(c1ccccc1)S(=O)(=O)c1ccc(Cl)c(C(=O)Nc2ccncc2)c1	-19%	18µM*	16µM*	-8%	i	?
Cc1ccnc(Nc2nc(-c3ccc(Cl)cc3)cs2)c1	5%	?	21µM*	-8%	i	i
Nc1ncc(Br)cc1S(=O)(=O)Nc1ccccc1F	-3%	0%	-3%	-8%	i	i
Cc1nn(Cc2cccc(C(=O)Nc3ccn(Cc4ccccc4F)n3)c2)c(C)c1[N+](=O)[O-]	?	23µM*	?	-1%[9.24 µM]	i	i
CCC(=O)N1CCCC(C(=O)NS(=O)(=O)c2cc(C)c(Cl)cc2C)CC1 (configuration not stated)	12%	14%	-3%	27%	i	i
CCN(CC)S(=O)(=O)c1ccc(S(=O)(=O)N(CC(=O)Nc2ccccc2)Cc2ccco2)cc1	4%	18µM*	?	4%	i	i
CCOc1ccc(NC(=O)CSc2nc3ccccc3c(=O)n2CCC(=O)NC2CCCCC2)cc1	.	-14%	-8%	.	i	i
O=C(CN1C(=O)CCSc2ccc(S(=O)(=O)N3CCOCC3)cc21)Nc1cccc(F)c1	-9%	-24%	13%	-8%	i	i
O=C(c1ccco1)N1CCN(C(=O)N2c3ccccc3Sc3ccccc32)CC1	?	0.23µM*	0.63µM*	?	0.52µM*	0.65µM*
CCOC(=O)C1=C(O)c2ccccc2C(=O)/C1=C\c1ccc(CC)cc1	8.9µM*	21µM*	21µM*	11µM*	12µM*	?
NC(=S)NN=Cc1c[nH]c2nccnc12	?	16µM*	13µM*	-21%	i	i
CNc1c(Br)cc(/C=C2\C=C(C(O)c3cc(Br)c(NC)c(Br)c3)c3ccccc32)cc1Br (configuration not stated)	.	?	-29%	.	i	i
COc1ccc(SN=C2C(C)=CC(=O)C=C2C)cc1	1%	?	9.2µM*	-3%	i	i
Cc1ccc(-c2cc([C@H]3[C@H]4C=CC[C@@H](C)[C@@H]4C(=O)N3Cc3ccccc3)ccc2F)cc1	-2%	?	21µM*	-10%	i	?
SMILES	HT1080 IDH1KD tx	TDP1 cell CPT	DT40 TDP1 no CPT	HT1080NT lethal	KB-3-1 cytotox	KB-V1 cytotox
O=C(CCl)Nc1cccc(Oc2cnccn2)c1	?	18µM*	9.2µM*	?	21µM*	?
Cc1nc2c(-c3ccccc3)c(C)nn2c(N)c1-c1ccccc1	?	21µM*	29µM*	?	?	?
CC(C)c1ccc(Nc2c(-c3ccc(N4CCOCC4)cc3)nc3ncccn23)cc1	.	-18%	-24%	.	i	i
O=C(c1ccc2c(c1)OCO2)N1CCN(CCN2C(=O)c3cccc4cccc(c34)C2=O)CC1	12%	12%	-29%	?	i	i
CC(=O)c1c(C)[nH]c(C(=O)Nc2ccc(Cl)c(S(=O)(=O)N(C)C)c2)c1C	12%	?	?	10%	i	i
CC1(C(=O)NCC(F)(F)F)CCN1C(=O)Cc1ccc(-c2ccccc2)cc1 (configuration not stated)	-25%	15µM*	?	-10%	?	?
Cc1nn(-c2ccccc2)c(N)c1C1(O)C(=O)Nc2ccc([N+](=O)[O-])cc21 (configuration not stated)	3%	5%	8%	-2%	i	i
Cc1cccc(C)c1OCC(=O)Nc1c(C(=O)c2ccc(Br)cc2)oc2ccccc12	.	-6%	?	.	i	i
COc1ccc(-c2cc(C(=O)N(C)Cc3nc4ccccc4c(=O)[nH]3)c3ccccc3n2)cc1OC	-4%	?	21µM*	-4%	i	?
CCC(=O)Nc1ccc(C(=O)CSc2nnc(-c3ccc(NS(=O)(=O)CC)cc3)o2)cc1OC	-7%	1.6µM*	1.2µM*	-11%	i	i
Cc1cc(C(=O)c2ccccc2)c(NC(=O)CN2CCOCC2)s1	4%	-19%	-28%	6%	i	i
CCNC(=O)N1C[C@H]2CON(C)[C@H]2C[C@H]1c1ccccc1Br	21%	-11%	-23%	5%	i	i
Nc1c(Br)c(=O)[nH]c(=O)n1-c1ccc(F)cc1	-2%	-99%	23µM*	6%	i	i
CNc1ccc(C=O)cc1Br	.	-6%	-23%	.	i	i

Screening data deposited in PubChem BioAssay by National Center for Advancing Translational Sciences (NCATS).
